The nature of assay [1]: Nuclear factor erythroid 2-related factor 2/antioxidant responsive element (Nrf2/ARE) small molecule agonists: qHTS cell viability counter screen in human keratinocytes (AID 1919968; active = well fitted curve in the direction sought with a large enough effect in the repeat runs; an effect the other way counts as inactive or inconclusive; also: nearly all actives have a fitted effect of over 55% in size; also: potency is read from the fitted curve at half-maximal effect). In outline: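 KeratinoSens HaCaT cells, 1,500/well, preincubated 5 h, then exposed to compounds in DMSO for 23 h at 37 C/5% CO2. Viability read as CellTiter-Fluor fluorescence after 1 h, in the same wells as the ARE-luciferase read.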
On the technique in general: Quantitative high-throughput screening tests each substance at several concentrations.

A short description of assay [2]: Nuclear factor erythroid 2-related factor 2/antioxidant responsive element (Nrf2/ARE) small molecule agonists: luciferase reporter gene qHTS assay in human keratinocytes (AID 1919969). Also: nearly all actives have a fitted effect of over 35% in size. In general terms: Reporter assays use an easily measured gene product as a stand-in for the process of interest.
Assay [3] concerns the target Gonadotropin-releasing hormone receptor (Homo sapiens) (UniProt P30968). Put plainly: Human gonadotropin-releasing hormone receptor (GnRHR) small molecule agonists, calcium flux assay in GnRHR-HEK293 cells (AID 1920063). Also: nearly all actives have a fitted effect of over 35% in size. Also: potency is read from the fitted curve at half-maximal effect. In outline:
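HEK293 cells stably expressing human GnRHR were dye-loaded for 1 h at 37 C. Compound was added in agonist mode and fluorescence (Ex/Em 480/540) recorded kinetically for 3 min. Fifteen concentrations, triplicates.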
In general terms: Calcium assays in cells follow changes in intracellular calcium, usually with a dye or a luminescent sensor.

For assay [4], the target named is KiSS-1 receptor (Homo sapiens) (UniProt Q969F8). Put plainly: Human kisspeptin (KISS1R) small molecule agonists, calcium flux assay in KISS1R-HEK293 cells (AID 1920064; active = well fitted curve in the direction sought with a large enough effect in the repeat runs; an effect the other way counts as inactive or inconclusive). In outline:
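HEK293 cells stably expressing human KISS1R were loaded with calcium dye for 1 h at 37 C, then given compound; fluorescence (Ex/Em 480/540) was read kinetically for 3 min. Fifteen concentrations, triplicate.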

Assay [5] is described as follows: G protein-coupled receptor (GPCR) small molecule agonists, calcium flux assay: HEK293 wild type cell line counter screen (AID 1920065). In outline:
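Wild-type HEK293 cells plated 18 h, loaded with calcium dye 1 h at 37 C, then compounds added in agonist mode (ATP as positive control). Kinetic fluorescence Ex/Em 480/540 recorded 3 min at 1 sec intervals; 15 concentrations, triplicate.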

Assay [6] can be described thus: p53 small molecule agonists, cell-based qHTS assay with human liver microsomes (AID 1963577).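 Also: p53 response element beta-lactamase reporter cells with liver microsomes plus NADPH.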 The gist of the method: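 Metabolically competent format: test substances, human liver microsomes and NADPH (both 0.5 mg/mL final) incubated with p53RE-bla cells 16 h at 37 C. Beta-lactamase reporter signal then quantified by fluorescence.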
Assay [7] is described as follows: p53 small molecule agonists, cell-based qHTS assay with rat liver microsomes (AID 1963578). The gist of the method:
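Each plate received p53RE-bla cells, then compound, then rat liver microsomes and NADPH (both 0.5 mg/mL final). Plates were held 16 h at 37 C, and beta-lactamase activity was detected with LiveBLAzer over 2 h.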

Assay [8] can be described thus: p53 small molecule agonists, cell-based qHTS assay with human liver microsomes: qHTS cell viability counter screen (AID 1963579). Also: nearly all actives have a fitted effect of over 45% in size. The gist of the method:
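Tox21 library compounds, delivered from DMSO stocks, were tested on p53RE-bla cells together with 0.5 mg/mL human liver microsomes and 0.5 mg/mL NADPH (final) over 16 h at 37 C; CellTiter-Glo luminescence served as the cytotoxicity measure.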

Assay [9] in a line: p53 small molecule agonists, cell-based qHTS assay: qHTS cell viability counter screen (AID 1963581). Also: nearly all actives have a fitted effect of over 45% in size. In outline:
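p53RE-bla HCT-116 cells, compounds added 5 h after plating and incubated 16 h at 37 C. Cytotoxicity measured in the same wells as intracellular ATP by CellTiter-Glo luminescence after 30 min at room temperature.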

Assay [10] is described as follows: p53 small molecule agonists, cell-based qHTS assay (AID 1963582; active = well fitted activation curve with a large enough effect in the signal ratio in the repeat runs, not every such curve was filed as active; the % refers to the signal ratio). The gist of the method: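 p53RE-bla reporter cells, compounds added in DMSO after 5 h plating, incubated 16 h at 37 C. Beta-lactamase read via 2 h room-temperature LiveBLAzer B/G FRET substrate, fluorescence intensity.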
Assay [11] can be described thus: cAMP Responsive Elements (CRE) small molecule antagonists, cell-based qHTS assay (AID 1963591; active = well fitted inhibition curve with a large enough effect in the signal ratio in the repeat runs, not every such curve was filed as active; the % refers to the signal ratio). In outline:
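CRE-bla HEK293T cells plated 18 h, then given compound plus NKH477 at 0.25 uM final for 3 h at 37C. Beta-lactamase reporter read with LiveBLAzer B/G FRET substrate after 2 h at room temperature.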

For assay [12], the target named is D(2) dopamine receptor (Homo sapiens) (UniProt P14416). The experiment in a line: Dopamine D2 receptor (DRD2) small molecule antagonists, cell-based qHTS assay (AID 1963595; active = well fitted inhibition curve with a large enough effect in the signal ratio in the repeat runs, with a control signal flat; the % refers to the signal ratio). In outline:
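Stable D2 receptor HEK293 line, 24 h after seeding. Compound preincubated 10 min, then quinpirole (12 nM) with forskolin analogue NKH477 (200 nM), 30 min, room temperature. Detection by time-resolved FRET of cAMP.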

In assay [13] the target is Beta-2 adrenergic receptor (Homo sapiens) (UniProt P07550). The experiment in a line: Adrenergic beta2 receptor (ADRB2) small molecule antagonists, cell-based qHTS assay (AID 1963592). Also: series mostly up to about 92 µM; nearly all actives have a fitted effect of over 50% in size. The gist of the method:
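Cells (CHO, stable ADRB2 overexpression) incubated 18-20hr at 37C; compounds added from DMSO; agonist mix (1nM isoproterenol, 100uM IBMX, 25uM Ro-20-1724) added; 0.5hr RT; d2-cAMP and anti-cAMP-cryptate added; 1hr RT; 665/615 nm read.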

Assay [14] has as its target D(2) dopamine receptor (Homo sapiens) (UniProt P14416). The experiment in a line: Dopamine D2 receptor (DRD2) small molecule agonists, cell-based qHTS assay (AID 1963594). Also: nearly all actives have a fitted effect of over 35% in size. Also: potency is read from the fitted curve at half-maximal effect. The gist of the method: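 HEK293 cells stably expressing human DRD2, pre-treated with PDE inhibitor Ro20-1724 (0.1 mM final) and compound 10 min at room temperature, then stimulated with NKH477 (200nM […]) for 30 min. cAMP read by HTRF (665/620 nm).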

Assay [15] concerns the target 5-hydroxytryptamine receptor 2A (Homo sapiens) (UniProt P28223). The experiment in a line: 5-hydroxytryptamine receptor 2A (HTR2A) small molecule antagonists, cell-based qHTS assay (AID 1963586). Also: nearly all actives have a fitted effect of over 45% in size. In outline:
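Antagonist-mode intracellular calcium assay: DOI (4 nM) added after 5 min compound pre-incubation at room temperature to dye-loaded HTR2A-CHO cells. Fluorescence followed for 3 min, sampled every second.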

Assay [16] has the same target. The experiment in a line: 5-hydroxytryptamine receptor 2A (HTR2A) small molecule agonists, cell-based qHTS assay (AID 1963587). Also: nearly all actives have a fitted effect of over 30% in size. Also: potency is read from the fitted curve at half-maximal effect. In outline:
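CHO cells stably expressing human HTR2A, plated 18 h, loaded with calcium dye 1 h at 37 C. Agonist mode: compounds added and intracellular calcium fluorescence recorded kinetically for 2 min at 1 sec intervals.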

A short description of assay [17]: cAMP Responsive Elements (CRE) small molecule agonists, cell-based qHTS assay (AID 1963590). In outline: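 CRE-bla HEK 293T cells, 2,000/well in DMEM with 10% dialyzed FBS and 25 mM HEPES, pre-incubated 18 h at 37 C, then exposed to compound 3 h at 37 C. Beta-lactamase reporter read with LiveBLAzer B/G FRET substrate after 2 h at room temperature.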
In assay [18] the target is Muscarinic acetylcholine receptor M1 (Homo sapiens) (UniProt P11229). Put plainly: Cholinergic receptor muscarinic 1 (CHRM1) small molecule antagonists, cell-based qHTS assay (AID 1963588). Also: nearly all actives have a fitted effect of over 40% in size. In outline:
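CHRM1-CHO calcium-flux assay, antagonist mode. Cells were seeded 18 h, dye-loaded 1 h at 37 C and given compound for 5 min at RT, then acetylcholine was added at 50nM. FDSS fluorescence was read 3 min; 15 concentrations, three runs.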

Assay [19] shares this target. The experiment in a line: Cholinergic receptor muscarinic 1 (CHRM1) small molecule agonists, cell-based qHTS assay (AID 1963589). Also: nearly all actives have a fitted effect of over 35% in size. The gist of the method:
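CHO cells stably expressing human CHRM1 were loaded with calcium dye for 1 h at 37 C, then compound was added in agonist mode. Intracellular calcium fluorescence was followed kinetically at 1 s intervals. Fifteen concentrations were tested in three independent runs.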

Experimental findings from PubChem BioAssay (Tox21) are described below.

A number with no mark means an inactive call. Results filed as inconclusive are left out. Active and inactive are the calls of the source. Unless noted, calls follow the shape of the full dose curve.
% is scaled to controls: 0 for no effect and ±100 for the full control effect.

Sequence of Beta-2 adrenergic receptor (Homo sapiens) (P07550 whole entry, looked up): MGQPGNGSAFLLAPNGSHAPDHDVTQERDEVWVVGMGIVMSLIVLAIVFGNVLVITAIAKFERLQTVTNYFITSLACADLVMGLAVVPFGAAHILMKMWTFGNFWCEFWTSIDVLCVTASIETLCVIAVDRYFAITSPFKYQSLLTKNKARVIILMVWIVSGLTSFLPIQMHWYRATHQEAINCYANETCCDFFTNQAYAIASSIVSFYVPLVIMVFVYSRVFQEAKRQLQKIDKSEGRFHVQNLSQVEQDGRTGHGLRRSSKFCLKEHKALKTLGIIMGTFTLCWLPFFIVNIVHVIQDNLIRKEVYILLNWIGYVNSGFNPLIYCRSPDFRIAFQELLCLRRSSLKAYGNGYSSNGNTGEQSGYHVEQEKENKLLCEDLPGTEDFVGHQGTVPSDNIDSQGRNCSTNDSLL
Sequence of Muscarinic acetylcholine receptor M1 (Homo sapiens) (P11229 whole entry, looked up): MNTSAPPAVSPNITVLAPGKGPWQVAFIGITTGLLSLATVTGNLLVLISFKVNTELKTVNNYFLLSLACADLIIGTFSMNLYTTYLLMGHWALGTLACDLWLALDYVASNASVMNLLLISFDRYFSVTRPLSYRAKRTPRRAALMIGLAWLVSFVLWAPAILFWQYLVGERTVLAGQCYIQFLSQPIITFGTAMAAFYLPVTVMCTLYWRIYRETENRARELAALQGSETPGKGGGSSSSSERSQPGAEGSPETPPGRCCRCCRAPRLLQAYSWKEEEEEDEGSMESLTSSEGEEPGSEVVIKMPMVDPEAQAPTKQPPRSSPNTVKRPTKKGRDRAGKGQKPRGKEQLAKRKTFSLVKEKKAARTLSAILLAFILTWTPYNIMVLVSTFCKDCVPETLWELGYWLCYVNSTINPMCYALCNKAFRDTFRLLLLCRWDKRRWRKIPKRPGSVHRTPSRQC
Sequence of Gonadotropin-releasing hormone receptor (Homo sapiens) (P30968 whole entry, looked up): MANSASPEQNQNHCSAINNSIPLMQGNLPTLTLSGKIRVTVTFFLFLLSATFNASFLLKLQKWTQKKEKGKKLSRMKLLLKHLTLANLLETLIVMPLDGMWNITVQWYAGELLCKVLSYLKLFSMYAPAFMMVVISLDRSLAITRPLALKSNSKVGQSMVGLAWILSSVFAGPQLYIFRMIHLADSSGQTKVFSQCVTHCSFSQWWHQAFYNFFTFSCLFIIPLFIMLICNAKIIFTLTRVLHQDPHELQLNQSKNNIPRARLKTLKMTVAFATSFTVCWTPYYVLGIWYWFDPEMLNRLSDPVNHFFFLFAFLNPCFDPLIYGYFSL
Sequence of KiSS-1 receptor (Homo sapiens) (Q969F8 whole entry, looked up): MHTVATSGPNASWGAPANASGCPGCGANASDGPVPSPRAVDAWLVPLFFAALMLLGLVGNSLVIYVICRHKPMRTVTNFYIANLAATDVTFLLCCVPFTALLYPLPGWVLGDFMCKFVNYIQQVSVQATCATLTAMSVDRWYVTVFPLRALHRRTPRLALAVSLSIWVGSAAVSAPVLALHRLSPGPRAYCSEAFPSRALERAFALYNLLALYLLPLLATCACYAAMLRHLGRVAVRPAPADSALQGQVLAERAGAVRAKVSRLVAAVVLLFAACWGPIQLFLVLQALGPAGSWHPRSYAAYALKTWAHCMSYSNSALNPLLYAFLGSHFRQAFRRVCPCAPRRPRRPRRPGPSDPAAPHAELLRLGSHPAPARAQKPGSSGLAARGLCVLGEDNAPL
Sequence of 5-hydroxytryptamine receptor 2A (Homo sapiens) (P28223 whole entry, looked up): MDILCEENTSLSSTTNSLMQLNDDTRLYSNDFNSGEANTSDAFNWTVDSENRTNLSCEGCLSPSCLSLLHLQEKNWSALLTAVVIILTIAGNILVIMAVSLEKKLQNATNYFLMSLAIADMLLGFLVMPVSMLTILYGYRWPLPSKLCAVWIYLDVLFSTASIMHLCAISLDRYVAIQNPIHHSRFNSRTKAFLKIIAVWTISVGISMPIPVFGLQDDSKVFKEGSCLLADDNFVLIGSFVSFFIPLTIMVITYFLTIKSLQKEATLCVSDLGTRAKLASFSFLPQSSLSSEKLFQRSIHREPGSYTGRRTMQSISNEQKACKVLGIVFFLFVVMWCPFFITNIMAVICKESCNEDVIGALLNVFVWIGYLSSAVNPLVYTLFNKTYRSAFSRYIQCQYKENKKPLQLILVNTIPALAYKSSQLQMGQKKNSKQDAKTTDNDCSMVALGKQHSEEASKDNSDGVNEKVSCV
Sequence of D(2) dopamine receptor (Homo sapiens) (P14416 whole entry, looked up): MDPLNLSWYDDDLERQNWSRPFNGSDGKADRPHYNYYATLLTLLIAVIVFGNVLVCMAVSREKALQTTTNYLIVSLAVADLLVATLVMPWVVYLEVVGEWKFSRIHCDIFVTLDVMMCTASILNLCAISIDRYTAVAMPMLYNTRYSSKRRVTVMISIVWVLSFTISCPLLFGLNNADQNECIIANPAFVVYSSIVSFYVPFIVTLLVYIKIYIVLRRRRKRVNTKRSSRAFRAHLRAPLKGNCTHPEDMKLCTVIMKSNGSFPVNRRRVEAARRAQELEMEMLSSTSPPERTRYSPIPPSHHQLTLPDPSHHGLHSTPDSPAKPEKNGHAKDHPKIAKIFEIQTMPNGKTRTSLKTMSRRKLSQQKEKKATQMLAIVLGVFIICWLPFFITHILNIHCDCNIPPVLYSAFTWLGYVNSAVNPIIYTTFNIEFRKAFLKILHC

For `CC1COc2c(N3CCN(C)CC3)c(F)cc3c(=O)c(C(=O)O)cn1c23` (stereo not drawn), the Potency entry in [1], in assay [2], in [3], in assay [6], in assay [7] and in [8] was “inactive” each time. The Potency result in assay [9], in assay [10], in assay [11] and in [12] was “inactive” throughout. Besides, the result in assay [4] and in assay [5] was inactive.
On to `CCCCN1CCCC[C@H]1C(=O)Nc1c(C)cccc1C`, for which the Potency entry in assay [1], in assay [2], in assay [3], in assay [6], in [7] and in assay [8] was “inactive” each time. Also, the Potency result in [9], in assay [10], in assay [13], in assay [14] and in assay [12] was “inactive” in each case. Further, the result in [4] and in [5] was inactive.
For `CCN(CC)c1ccc2c(-c3ccc(S(=O)(=O)O)cc3S(=O)(=O)[O-])c3ccc(=[N+](CC)CC)cc-3oc2c1`, the Potency in assay [1] was 17.8 µM (active); in [3] it was 45.1 µM (active); in assay [16], 56.7 µM (active); in assay [14] it was 24.5 µM (active). In addition, the Potency entry in [2], in [6], in assay [7], in [8], in [10] and in assay [15] was “inactive” throughout. Also, the Potency entry in [17] and in [11] was “inactive” throughout. For the same molecule, the result in assay [4] and in assay [5] was inactive.
Consider `CCCCNc1ccc(NCCCC)c2c1C(=O)c1ccccc1C2=O`, for which the figures for the activity change, negative = cytotoxicity in assay [1], in [8] and in assay [9] were -4.75% [at 19 µM], -5.72% [at 13.5 µM] and -1.83% [at 13.5 µM], respectively. Further, the activity, positive = activation in assay [2] was 14.7% [at 19 µM]. Also, the activity change in assay [3] is -0.141% [at 11.8 µM, hits give high values]. Further, the activation in [4] was -3.45% [at 15.8 µM]; in [5], 0.174% [at 11.8 µM]; in [6] it was 5.72% [at 13.5 µM]; in assay [7] it was 1.5% [at 13.6 µM]; in assay [19] it was -0.373% [at 15.8 µM]; in assay [17], -1.16% [at 19 µM]. Further, in assay [14], the activation is 6.31% [at 19 µM]. In addition, the activity, negative = inhibition was -10.8% [at 12.7 µM] in assay [15] and 4.22% [at 12.6 µM] in assay [18]. The activity change, negative = inhibition was -1.01% [at 18.9 µM] in assay [11], 1.56% [at 19 µM] in assay [13] and -5.82% [at 18.9 µM] in [12].
With `CCO`, the Potency result in [1], in assay [2], in assay [3], in assay [6], in assay [7] and in [8] was “inactive” each time. Moreover, the Potency entry in assay [9], in [10], in assay [17], in assay [11], in assay [13] and in assay [14] was “inactive” throughout. Further, in [12], the Potency entry was “inactive”. For the same molecule, the result in assay [4] and in assay [5] was inactive.
For `NS(=O)(=O)c1cc(C(=O)O)cc(N2CCCC2)c1Oc1ccccc1`, the Potency entry in assay [1], in assay [2], in assay [3], in assay [6], in assay [7] and in assay [8] was “inactive” throughout. The Potency result in assay [10], in assay [15], in [16], in [18], in assay [19] and in assay [17] was “inactive” throughout. The Potency result in [11], in assay [13], in assay [14] and in assay [12] was “inactive” each time. The result in [4] and in assay [5] was inactive.
For `COc1ccc(OC)c(NC(=O)CC(C)=O)c1`, the Potency result in assay [1], in [2], in assay [3], in [6], in assay [7] and in assay [8] was “inactive” throughout. In addition, the Potency entry in assay [9], in assay [15], in assay [18], in assay [17], in assay [13] and in assay [14] was “inactive” throughout. In addition, in assay [12], the Potency entry is “inactive”. Also, the outcome in assay [4] and in [5] was inactive.
As to `COc1cc2c3cc1Oc1cc(ccc1O)C[C@@H]1c4c(cc(OC)c(O)c4Oc4ccc(cc4)C[C@@H]3N(C)CC2)CC[N+]1(C)C`, the Potency entry in assay [1], in [2], in [3], in [6], in assay [7] and in assay [8] was “inactive” each time. Moreover, the Potency entry in assay [10], in assay [17], in assay [11], in assay [13], in [14] and in assay [12] was “inactive” throughout. The outcome in [4] and in [5] was inactive.
